Screens: PubChem, Broad Institute
This excerpt belongs to a sample that is enriched for hits.
IDE exosite inh: exo-site inhibitors of human IDE, primary screen, biochemical, fluorescence anisotropy, probe displacement; Insulin-degrading enzyme (Homo sapiens), P14735; purified IDE, FL-6b probe fluorescence polarization; hits give low values; z-score at 20 µM; 17,000 tested, 6.3% active; AID 1259349, 2017;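 active = z-score of -3 or lower, meaning strong loss of probe binding signal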;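 note: His-tagged human IDE residues 42-1019 made in E. coli with 30 nM FL-6b probe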
Hits are given with their value; n = inactive; ! = a repeat was not active.

SMILES	IDE exosite inh
O=C(Nc1cccc(F)c1)N1CCCCN2[C@H](C1)[C@H](c1ccc(C#Cc3ccccc3)cc1)[C@@H]2CO	n
O=C(Nc1ccccc1)N1CC(=O)N2[C@H](C1)[C@H](c1ccc(-c3ccc(F)cc3)cc1)[C@@H]2CO	n
CCN1[C@@H]2Cn3c(ccc(-c4ccccc4OC)c3=O)[C@H]1[C@@H](C(=O)NCc1ccccn1)[C@@H]2CO	n
COc1ccc(-c2ccccc2[C@H]2[C@@H](C#N)N(C(=O)C3CCOCC3)[C@H]2CO)cc1	n
COCC(=O)N1CC(=O)N2[C@@H](CO)[C@@H](c3ccc(C#CCc4ccccc4)cc3)[C@@H]2C1	-4.7
CCCNC(=O)N1[C@H](C#N)[C@H](c2ccccc2-c2ccccc2)[C@@H]1CO	n
O=C(NC1CCCC1)N1CC(=O)N2[C@H](C1)[C@H](c1ccc(-c3ccc(F)cc3)cc1)[C@@H]2CO	n
CC(C)C#Cc1ccc([C@@H]2[C@@H](CO)N3CCCCN(S(=O)(=O)Cc4ccccc4)C[C@H]23)cc1	n
O=C(C1CCCCC1)N1CC(=O)N2[C@@H](CO)[C@H](c3ccc(C#Cc4cccc(F)c4)cc3)[C@@H]2C1	n
N#C[C@H]1[C@H](c2ccc(-c3ccccc3F)cc2)[C@@H](CO)N1C(=O)C1CC1	-4.54
CO[C@@H]1CN(C)C(=O)c2cc(NC(=O)C3CCOCC3)ccc2OC[C@@H](C)N(C(=O)Nc2ccc(C(F)(F)F)cc2)C[C@H]1C	n
O=C(CN1CCOCC1)N1CCCCN2[C@H](CO)[C@@H](c3ccc(-c4ccccc4F)cc3)[C@@H]2C1	-3.6
COc1ccc2c3c(n(C)c2c1)[C@H](CO)N(C(C)=O)CC31CCN(Cc2ccccc2OC)CC1	n
CCCC#Cc1ccc([C@@H]2[C@@H](CO)N3C(=O)CN(S(=O)(=O)c4ccccc4C)C[C@H]23)cc1	n
CC(C)CC#Cc1ccc([C@H]2[C@H]3CN(C(=O)Cc4ccccc4)CC(=O)N3[C@H]2CO)cc1	n
COCC(=O)N1CC(=O)N2[C@H](CO)[C@@H](c3ccc(C#CCc4ccccc4)cc3)[C@@H]2C1	n
CN1C(=O)c2cc(NC(=O)Nc3ccccc3Cl)ccc2OC[C@@H]2O[C@@H](CC(=O)NCCCN3CCOCC3)CC[C@H]21	n
COc1ccccc1-c1ccccc1[C@H]1[C@@H](CO)N(C(=O)CN(C)C)[C@H]1C#N	n
COc1ccccc1-c1ccc([C@H]2[C@@H](CO)N(C(=O)c3cccc(F)c3)[C@H]2C#N)cc1	-4.21
O=C(NC[C@H]1N[C@H](CO)[C@@H]1c1ccc(-c2ccccc2)cc1)C1CCC1	-3.5
CN(C)CC#Cc1ccc([C@@H]2[C@@H](CO)N3CCCCN(C(=O)c4ccc5c(c4)OCO5)C[C@@H]23)cc1	n
O=C(c1cccnc1)N1CC(=O)N2[C@H](CO)[C@H](c3ccc(-c4cccnc4)cc3)[C@H]2C1	n
COc1ccccc1-c1ccccc1[C@@H]1[C@@H](CO)N(C(=O)C2CCOCC2)[C@H]1C#N	n
CN1C(=O)c2cc(NC(=O)Nc3ccccc3Cl)ccc2OC[C@@H]2O[C@H](CC(=O)NCCCN3CCOCC3)CC[C@H]21	n
O=C1CN(Cc2ccc(F)cc2)C[C@@H]2[C@@H](c3ccc(-c4ccccc4F)cc3)[C@H](CO)N12	n
SMILES	IDE exosite inh
COc1ccc(-c2ccc([C@H]3[C@@H](C#N)N(C(=O)NC(C)C)[C@@H]3CO)cc2)cc1	n
Cc1ccccc1-c1ccc([C@H]2[C@H]3CN(C(=O)Nc4cccc(F)c4)CC(=O)N3[C@H]2CO)cc1	n
CO[C@H]1CN(C)C(=O)c2ccc(NS(=O)(=O)CC(F)(F)F)cc2OC[C@H](C)N(C(=O)NC(C)C)C[C@H]1C	n
C[C@H]1CN([C@@H](C)CO)C(=O)c2ccccc2-c2ccccc2CO[C@@H]1CN(C)S(=O)(=O)c1cccs1	n
COc1cccc(C#Cc2ccc([C@@H]3[C@H]4CN(C(C)=O)CC(=O)N4[C@H]3CO)cc2)c1	-3.9
COc1ccccc1CNC(=O)C[C@@H]1CC[C@H]2[C@@H](COC[C@H](O)CN2Cc2ccc3c(c2)OCO3)O1	n
Cc1ccccc1-c1ccc([C@@H]2[C@H]3CN(C(=O)c4ccncc4)CC(=O)N3[C@H]2CO)cc1	-13.6
O=C(NC1CCCC1)N1CC(=O)N2[C@H](C1)[C@@H](c1ccc(-c3ccc(F)cc3)cc1)[C@@H]2CO	n
COc1ccc(NC(=O)N2CCCCN3[C@@H](CO)[C@H](c4ccc(-c5ccccc5F)cc4)[C@@H]3C2)cc1	n
CCC(=O)N1CC(=O)N2[C@H](CO)[C@H](c3ccc(-c4cccnc4)cc3)[C@H]2C1	-3.1
COc1ccc(-c2ccc([C@@H]3[C@@H](C#N)N(C(=O)C4CC4)[C@H]3CO)cc2)cc1	n
O=C(Cc1ccccn1)N1CC(=O)N2[C@H](C1)[C@H](c1ccc(-c3ccc(F)cc3)cc1)[C@@H]2CO	n
CCC(=O)N1[C@H](CO)[C@H](c2ccc(-c3ccccc3OC)cc2)[C@H]1CNC(C)=O	-8.2
CN1C(=O)c2cc(NC(=O)c3cnccn3)ccc2OC[C@@H]2O[C@@H](CC(=O)N[C@@H]3CCN(Cc4ccccc4)C3)CC[C@H]21	n
O=C(c1ccccc1F)N1CC(=O)N2[C@@H](CO)[C@@H](c3ccc(-c4cccnc4)cc3)[C@@H]2C1	n
O=C(CC1CC1)N1CC(=O)N2[C@H](CO)[C@@H](c3ccc(-c4ccccc4)cc3)[C@@H]2C1	-5.85
CN(C)CC(=O)N1[C@@H](C#N)[C@H](c2ccccc2-c2ccccc2F)[C@@H]1CO	n
COc1ccc(-c2ccc([C@H]3[C@H](CO)N4CCCCN(C(=O)c5ccc6c(c5)OCO6)C[C@@H]34)cc2)cc1	n
CCC(=O)N1[C@H](CO)[C@@H](c2ccc(/C=C/c3ccccc3)cc2)C12CN(S(C)(=O)=O)C2	-7.41
COc1ccccc1-c1ccccc1[C@@H]1[C@@H](C#N)N(C(=O)CN(C)C)[C@H]1CO	n
Cc1cccc(S(=O)(=O)N2CCCCN3[C@H](CO)[C@@H](c4ccc(-c5cccnc5)cc4)[C@@H]3C2)c1	-3.7
CO[C@@H](CN(C)C(=O)c1cnccn1)[C@H](C)CN([C@H](C)CO)S(=O)(=O)c1ccccc1	n
O=C(Nc1ccc(F)cc1)N1C[C@H]2[C@@H](c3ccccc31)[C@@H](CO)N2C(=O)c1ccncc1	n
COc1cccc(CN2C[C@@H]3N[C@H](C2)C3c2ccc(-c3ccccc3C)cc2)c1 (stereo not given in full)	-4!
COc1ccc(S(=O)(=O)Nc2ccc3c(c2)C(=O)N([C@@H](C)CO)C[C@@H](C)[C@@H](CN(C)Cc2ccc(C(F)(F)F)cc2)OCCCC[C@@H](C)O3)cc1	n
SMILES	IDE exosite inh
COCC#Cc1ccc([C@H]2[C@@H](CO)N3C(=O)CN(C(=O)C4CC4)C[C@H]23)cc1	n
O=S(=O)(c1ccccc1F)N1CCCCN2[C@H](C1)[C@@H](c1ccc(-c3cncnc3)cc1)[C@@H]2CO	n
Cc1ccccc1-c1ccc([C@@H]2[C@H]3CN(C(=O)Nc4ccccc4)CCCCN3[C@H]2CO)cc1	n
CN(C)CC(=O)N1CCCCN2[C@H](CO)[C@H](c3ccc(-c4ccccc4)cc3)[C@H]2C1	n
CC(C)[C@@H]1COCn2nncc2CC[C@H](C)C(=O)N1	n
O=C(CC1CC1)N1CC(=O)N2[C@@H](CO)[C@H](c3ccc(-c4ccccc4)cc3)[C@@H]2C1	n
C[C@H](O)C#Cc1ccc([C@H]2[C@@H](CO)N3CCCCN(C(=O)Nc4ccccc4)C[C@H]23)cc1	n
CN1CCN(C(=O)C[C@@H]2C[C@@H]3c4cc(NS(C)(=O)=O)ccc4O[C@@H]3[C@@H](CO)O2)CC1	n
N#Cc1cccc(-c2ccc([C@@H]3[C@H](CO)N4CCCCN(C(=O)Nc5ccccc5)C[C@@H]34)cc2)c1	n
